Results as given in PubChem BioAssay AID1259418 (Broad Institute, 2018).
Out of some 3,400 compounds screened, about 840 (25%) were called active. Inconclusive results (about 11%) are left out. The list is a sample of the results. Potency and affinity values are given separately. A number with no mark means an inactive call.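 How the source made its calls: active means fitted half-maximal concentration of signal decrease at or below twice the sample's top tested concentration; inconclusive means flat curve between -70 and -30 percent, or poor fit; inactive means flat within 30 percent, signal rise, or potency above limit.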

Test: inhibitors of Toxoplasma growth in IFN-γ-primed HeLa – cell-based, ME49Luc, luciferase, 72 h, dose response (AID 1259418)
Settings: T. gondii ME49Luc in IFN-y HeLa, active compounds read low, -100% = high-dose IFN-γ control wells; at 19.5 µM unless noted

In order of falling max activity:
1. Cc1oc(-c2cccc(Cl)c2)nc1CSc1nc2c(c(=O)[nH]1)CN(C(C)C)CC2  17.7% [at 0.68 µM]
2. Cc1nc(-c2ccc(F)cc2)sc1-c1ccc(SCc2c(F)cccc2Cl)nn1  12.7% [at 0.68 µM]
3. Cc1ccccc1CC(=O)N1CCC2(CC1)Nc1cc(F)ccc1-n1cccc12  10.3% [at 0.68 µM]
4. COc1ccc2c(c1)NC1(CCN(C(=O)c3ccc(C)c(F)c3)CC1)c1cccn1-2  5.27% [at 0.68 µM]
5. CCOc1ccc(-c2nc(CN3CCN(C(=O)Nc4cccc(C)c4C)CC3)c(C)o2)cc1  -7.65% [at 0.68 µM]
6. O=C(CC1Nc2c3ccccc3nc(=S)n2C1=O)NCCc1ccccc1 (stereo not drawn)  -10.8% [at 0.68 µM]

In order of falling max activity:
1. CCOC(=O)c1cccc(NC(=O)Nc2ccc(-c3nc(-c4ccc(C)cc4C)co3)cc2)c1  -3.92% [at 1.35 µM]
2. COc1cccc(-c2nc(C)c(-c3ccc(SCc4ccc(Cl)cc4Cl)nn3)s2)c1  -7.13% [at 1.35 µM]

In order of falling max activity:
1. CCCN(CCC)c1nc(-c2ccc(Cl)cc2)nc2ccccc12  25.7%
2. CCOc1ccccc1CNc1nc(-c2ccc(Cl)cc2)nc2ccccc12  22.2%
3. CC(C)NC(=O)N1CCC2(CC1)OCCN(CCO)c1ccccc12  20.9%
4. O=C(CC1CC1)N[C@H]1CN(C(=O)c2ccoc2)C[C@@H]2CCCO[C@H]21  19.7%
5. COc1ccc(-c2nc(Nc3ccc(F)cc3F)c3ccccc3n2)cc1  10.1%
6. CCOc1ccc(Nc2nc(-c3ccc(OC)cc3)nc3ccccc23)cc1  9.36%
7. Cc1ccc(C)c(-c2coc(-c3ccc(NC(=O)NCc4cccc(F)c4)cc3)n2)c1  9.05%
8. C[C@@H]1CN([C@@H](C)CO)C(=O)c2cccc(NC(=O)NC3CCCCC3)c2O[C@H]1CN(C)Cc1ccc(C(F)(F)F)cc1  7.51%
9. COc1ccc(-c2nc(Cn3nnc(-c4nc(-c5ccc(Cl)cc5)no4)c3C)c(C)o2)cc1  6.38%
10. NC(=O)C1(N2CCCCC2)CCN(c2ncc(NC(=O)c3cccc(Cl)c3)cc2C(=O)O)CC1  5.69%
11. COc1cccc(CC(=O)Nc2ccc(-c3nc(-c4cc(C)ccc4C)co3)cc2)c1  -7.87%
12. CCOc1ccccc1NC(=O)Nc1ccc(-c2nc(-c3ccc(C)cc3)co2)cc1  -10.4%
13. CCS(=O)(=O)N1CCC(C(=O)NCCc2csc(-c3cccs3)n2)CC1  -17.6%
14. COc1cccc(-c2nc(C)c(-c3ccc(SCc4ccc(Br)cc4)nn3)s2)c1  -17.9%

In order of rising max activity:
1. O=C(CCn1cnc2cc(-c3noc(-c4cccc5[nH]ccc45)n3)ccc21)N1CCCC1  -15.6% [at 0.35 µM]
2. COc1ccc(-c2nc(N3CCc4ccccc43)c3ccccc3n2)cc1  -12.2% [at 0.35 µM]
3. COc1cc(-c2noc(-c3nnn(Cc4nc(-c5ccccc5)oc4C)c3C)n2)cc(OC)c1OC  6.25% [at 0.35 µM]
4. CCC(C(=O)N1CCC[C@@H]1C(=O)NCCc1csc(C)n1)c1ccccc1 (stereo partly drawn)  9.81% [at 0.35 µM]
5. COc1ccc(-c2nc(Nc3ccc(Cl)cc3)c3ccccc3n2)cc1  10.4% [at 0.35 µM]
6. COc1ccc(-c2nc(Nc3ccc(C)c(Cl)c3)c3ccccc3n2)cc1  13% [at 0.35 µM]

In order of rising max activity:
1. COc1ccc(-c2nc(Nc3ccc(F)cc3)c3ccccc3n2)cc1  -11.2% [at 2.6 µM]
2. O=C(Cc1cccc(F)c1)N1CCC2(CC1)Nc1cc(F)ccc1-n1cccc12  -7.02% [at 2.6 µM]
3. COc1ccc(-c2nc(C)c(-c3ccc(SCc4ccc(C)cc4)nn3)s2)cc1  10.6% [at 2.6 µM]
4. Cc1ccccc1Cn1cccc1CNS(=O)(=O)c1ccc2c(c1)CCC(=O)N2  13.6% [at 2.6 µM]

In order of rising max activity:
1. CCC(C)Nc1nc(-c2ccc(Cl)cc2)nc2ccccc12 (stereo not drawn)  -11.3% [at 10 µM]
2. COc1ccc(-c2nc(Cn3nnc(-c4nc(-c5cccc(F)c5)no4)c3C)c(C)o2)cc1  5.24% [at 10 µM]
3. NCCNC(=O)c1nc(-c2ccc(Br)o2)no1  8.96% [at 10 µM]
4. CCCNC(=O)[C@H]1[C@H](CO)[C@H]2Cn3c(ccc(C4=CCCCC4)c3=O)[C@H]2N1Cc1ccccc1F  16.8% [at 10 µM]
5. COc1cccc(-c2nc(C)c(-c3ccc(SCc4ccc(C)cc4)nn3)s2)c1  22.3% [at 10 µM]
6. N#Cc1ccc(-c2ccc3c(c2)[C@H]2[C@H](CCN2C(=O)C2CCCCC2)[C@@H](CO)N3)cc1  27.2% [at 10 µM]
7. O=C(Nc1ccc(-c2nc(-c3ccccc3)co2)cc1)Nc1ccccc1Cl  29.7% [at 10 µM]
8. COc1ccc(NC(=O)Nc2ccc(-c3nc(-c4ccc(C)cc4)co3)cc2)cc1  43.2% [at 10 µM]
9. COc1cc(C(=O)Nc2ccc(-c3nc(-c4ccc(C)cc4)co3)cc2)cc(OC)c1OC  54.9% [at 10 µM]
10. COc1ccccc1NC(=O)Nc1ccc(-c2nc(-c3ccccc3)co2)cc1  62.5% [at 10 µM]

In order of falling max activity:
1. CN1[C@@H]2c3ccc(/C=C/c4ccccc4)c(=O)n3C[C@H]1[C@H](CO)[C@H]2C(=O)NC1Cc2ccccc2C1  43.1% [at 5 µM]
2. C[C@H]1CN([C@@H](C)CO)C(=O)c2cccc(NC(=O)c3ccc(-c4nccs4)cc3)c2O[C@@H]1CN(C)C(=O)Nc1ccc(C(F)(F)F)cc1  30.7% [at 5 µM]
3. O=C(CCC1N=C2c3ccccc3N=C(SCc3cccc(Cl)c3)N2C1=O)NCc1ccco1 (stereo not drawn)  24.8% [at 5 µM]
4. Cc1nc(-c2ccc(F)cc2)sc1-c1ccc(SCc2ccc(F)cc2)nn1  12.7% [at 5 µM]
5. O=C(CC1N=C2c3ccccc3N=C(SCc3cccc(F)c3)N2C1=O)NCc1cccs1 (stereo not drawn)  -23.9% [at 5 µM]

In order of rising max activity:
1. O=C(CCn1cnc2cc(-c3noc(CCc4c[nH]c5ccccc45)n3)ccc21)N1CCCC1  -14.5% [at 0.16 µM]
2. CCc1onc(C)c1C1CCCN1C(=O)c1cc(C(F)(F)F)nn1C (stereo not drawn)  5.66% [at 0.16 µM]
3. COc1ccc(-c2nc(C)c(-c3ccc(SCc4c(F)cccc4Cl)nn3)s2)cc1  6.69% [at 0.16 µM]
4. COc1cccc(-c2nc(C)c(-c3ccc(SCc4ccc(C(F)(F)F)cc4)nn3)s2)c1  7.57% [at 0.16 µM]
5. Cc1ccc2c(c1C)-n1cccc1C1(CCN(C(=O)c3ccc(Br)cc3)CC1)N2  7.92% [at 0.16 µM]
6. Cc1ccc(NC(=O)Nc2ccc(-c3nc(-c4ccccc4)co3)cc2)cc1  19.9% [at 0.16 µM]
